Active and inactive are the calls of the source. Rule for the calls: active = hit-call score of the fitted dose curve at least 0.9, where 1 is the maximum; inactive = score below 0.9.

The experiment in a line: ATG_M_32_CIS: Attagene CIS-FACTORIAL HepG2 Assay for M32 Transcription Factor (Internal Marker) (AID 2282949).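 Note: background control marker of the multiplexed CIS panel rather than a real target.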 The following applies: HepG2 Attagene cis-factorial M32 reporter, mRNA; actives raise or lower the signal. Summed up: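 Internal background marker read-out: RT-PCR/capillary electrophoresis fluorescence of reporter transcripts from transiently transfected HepG2 cells after 24 h chemical exposure. Activity fitted bidirectionally relative to DMSO negative control.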
Regarding `O=S(=O)(O)c1ccc2ccccc2c1`, the outcome was inactive.
On to `Cc1cccc(N(C)C)c1`, for which the compound was called inactive.
Turning to `FC(F)(F)C(F)(F)C(F)(F)CI`, the call was inactive.
Consider `O=C(O)C(F)(OC(F)(F)C(F)(OC(F)(F)C(F)(OC(F)(F)C(F)(F)C(F)(F)F)C(F)(F)F)C(F)(F)F)C(F)(F)F` (stereo unspecified), for which the call was inactive.
The term AC50 denotes the concentration at which the activity in the assay is half-maximal. Regarding `Nc1ccc(Oc2cccc(Oc3ccc(N)cc3)c2)cc1`, the AC50 was 137 µM (active).
In the case of `FC(F)(F)C(F)(F)C(F)(F)C(F)(F)C(F)(F)C(F)(F)CCS`, the outcome was inactive.
On the same count and under the same terms, in the case of `C=C(C)C(=O)OCC(F)(F)C(F)(F)C(F)(F)F` it was “inactive”; in that of `COC(OC(C)=O)c1ccccc1` (stereo unspecified), “inactive”; in that of `FC(F)(F)C(F)(F)C(F)(F)C(F)(F)C(F)(F)CCI`, “inactive”.
On to `Nc1ccc([N+](=O)[O-])cc1O`, for which the result was inactive.
Same read-out and setting: in the case of `C#C[C@]1(O)CC[C@H]2[C@@H]3CCc4cc(OC)ccc4[C@H]3CC[C@@]21C` it was “inactive”; in that of `CC(C)=CCCC(C)CCOC(=O)C(C)C` (stereo unspecified), “inactive”.
Still for that read-out and setting: as for `OCC(F)(F)C(F)(F)C(F)(F)C(F)F`, the entry is “inactive”.
Consider `CC(CCl)OP(=O)(OC(C)CCl)OC(C)CCl` (stereo unspecified), for which the compound was called inactive.
With `CC(C)OC(=O)c1ccccc1C(=O)OC(C)C`, the result was inactive.
Still for that read-out and setting: in the case of `FC(F)(F)C(F)(F)C(F)(F)C(F)(F)C(F)(F)C(F)(F)CC1CO1` (stereo unspecified) it was “inactive”.

The record behind these values is PubChem BioAssay (EPA / NIEHS).
